Our source for the Potency, max response and outcome values is PubChem BioAssay (NCATS).

Where “and” joins values, the source holds several entries; their conditions need not be identical. Equal entries are not always repeated. Records with an inconclusive call do not appear. Values without a mark were called inactive. Calls of active or inactive are those of the source. The call rests on the fitted dose curve; in most records, active means well fitted curve in the direction sought with a large enough effect; inconclusive means small, poorly fitted or top-dose-only effect, or another doubt; inactive means no such curve, though single readings can be large; an effect the other way counts as inactive or inconclusive.

In one test the test system is TAB113. Description: qHTS profiling for inhibitors of Plasmodium falciparum proliferation (AID 504749).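 Further: 0% = DMSO vehicle and full inhibition = artemisinin control; nearly all actives have a fitted effect of over 60% in size.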 Conditions: P. falciparum in erythrocytes, SYBR Green DNA, 72 h; series mostly up to 28.7 µM. The procedure, abridged: (§1)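 P. falciparum-infected erythrocytes (0.3% parasitemia, 2.5% hematocrit) incubated with compound 72 h at 37 C, 5% CO2. Parasite DNA detected by SYBR Green after lysis, overnight at room temperature; normalised to 0.29 uM artemisinin and DMSO.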
A general note: qHTS replaces the single test concentration by a dilution series.

The subject of another test is TAB165. Described as above. Conditions: P. falciparum in erythrocytes, SYBR Green DNA, 72 h; series mostly up to 28.7 µM. The procedure, abridged: as §1
The next test deals with W2. The test is described as above. Conditions: P. falciparum in erythrocytes, SYBR Green DNA, 72 h; series mostly up to 28.7 µM. The procedure, abridged: as §1
In another test the test system is CRL-7250. Description: Cytotoxic Profiling of Annotated Libraries Using Quantitative High-Throughput Screening (AID 1296008). Further: nearly all actives have a fitted effect of over 60% in size. On max response: on the % scale 0 is the no-effect control and ±100 the full control effect. Conditions: Five cell lines viability, CellTiter-Glo ATP luminescence, 48-72 h; max response: stronger effect = lower value. The method, boiled down:
(§2)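 Cells exposed to compounds for 48 or 72 hr at 37 degrees Celsius. Viability read as ATP-coupled luminescence with CellTiter-Glo after 10 min at room temperature.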
Background: Cellular ATP, detected with luciferase, serves as a proxy for viable cell number.

For another test, the system named is HEK293. Described as above. Conditions: Five cell lines viability, CellTiter-Glo ATP luminescence, 48-72 h; max response: stronger effect = lower value. The procedure, abridged:
as §2

Test [1] deals with HaCat. The description is as above. Conditions: Five cell lines viability, CellTiter-Glo ATP luminescence, 48-72 h; max response: stronger effect = lower value. The procedure, abridged:
as §2

The next test has as its system KB-3-1. The test is described as above. Conditions: Five cell lines viability, CellTiter-Glo ATP luminescence, 48-72 h; max response: stronger effect = lower value. The method, boiled down: as §2
Test [2] concerns NIH3T3. The description is as above. Conditions: Five cell lines viability, CellTiter-Glo ATP luminescence, 48-72 h; max response: stronger effect = lower value. The procedure, abridged: as §2
Test [3] concerns HACAT. Description: qHTS assay to identify novel small-molecules to repurpose for Merkel cell carcinoma treatment (AID 1296009). Further: nearly all actives have a fitted effect of over 60% in size. Further: potency means the concentration at half of the fitted maximal effect. Conditions: MCC and control cell lines, CellTiter-Glo viability, 72 h; at 44.8 µM (top of the series) unless noted. The method, boiled down:
(§3)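 Cells were treated for 72 hr at 37 degree celsius with compounds in 8- or 11-point dose response. Viability was read by CellTiter-Glo luminescence, normalized to no-cell (cytotoxicity) and DMSO controls.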

A further test deals with HEK293T. The test is described as above. Conditions: MCC and control cell lines, CellTiter-Glo viability, 72 h; at 44.8 µM (top of the series). The method, boiled down: as §3
A further test relates to MCC-13. The description is as above. Conditions: MCC and control cell lines, CellTiter-Glo viability, 72 h; series mostly up to 46 µM. The procedure, abridged:
as §3

The test system of another test is MCC-26. Described as above. Conditions: MCC and control cell lines, CellTiter-Glo viability, 72 h; series mostly up to 46 µM. The method, boiled down: as §3
In a further test the test system is MKL-1. The test is described as above. Conditions: MCC and control cell lines, CellTiter-Glo viability, 72 h; series mostly up to 46 µM. The procedure, abridged:
as §3

For a further test, the system named is MKL-2. The test is described as above. Conditions: MCC and control cell lines, CellTiter-Glo viability, 72 h; series mostly up to 46 µM. The procedure, abridged: as §3
For the next test, the system named is UISO. The description is as above. Conditions: MCC and control cell lines, CellTiter-Glo viability, 72 h; series mostly up to 46 µM. The procedure, abridged: as §3
The test system of the next test is WaGa. Described as above. Conditions: MCC and control cell lines, CellTiter-Glo viability, 72 h; series mostly up to 46 µM. The method, boiled down:
as §3

In another test the test system is C33A. Description: Primary qHTS to identify gynecologic anti-cancer compounds using libraries of approved drugs and bioactive compounds (AID 1345084). Further: on the % scale 0 is the no-effect control and ±100 the full control effect; nearly all actives have a fitted effect of over 55% in size. Conditions: Gynecologic cancer cell panel viability, ATPlite luminescence, 48 h; series mostly up to 57.5 µM. The procedure, abridged: (§4)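 Five-point cytotoxicity, 48 h drug exposure at 37 C, 5% CO2, on cells seeded 16 h beforehand. ATP content read by ATPlite luminescence.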

For the next test, the system named is CAOV3. The description is as above. Conditions: Gynecologic cancer cell panel viability, ATPlite luminescence, 48 h; series mostly up to 57.5 µM. The procedure, abridged:
as §4

The next test deals with CASKI. The test is described as above. Conditions: Gynecologic cancer cell panel viability, ATPlite luminescence, 48 h; series mostly up to 57.5 µM. The procedure, abridged:
as §4

The test system of test [4] is NIH3T3. Nature of the test: qHTS assay to identify novel small-molecules to repurpose for Merkel cell carcinoma treatment (AID 1296009). Further: nearly all actives have a fitted effect of over 60% in size. Further: potency means the concentration at half of the fitted maximal effect. Conditions: MCC and control cell lines, CellTiter-Glo viability, 72 h; at 44.8 µM (top of the series) unless noted. The procedure, abridged: as §3

Take `CC(=O)c1ccc(S(=O)(=O)NC(=O)NC2CCCCC2)cc1`: the Potency result in the test with TAB113, in the test on TAB165, in the test with W2, in the test on MCC-13, with MCC-26 and in the test on MKL-1 was “inactive” throughout. The Potency result in the test with MKL-2, in the test on UISO, in the test with WaGa, in the test on C33A, in the test on CAOV3 and in the test on CASKI was “inactive” each time. Further, the max response is -4.5% in the test on CRL-7250, -6.14% with KB-3-1 and -3.55% in the test with NIH3T3 [2]. The molecule was called inactive in the test with HEK293, in the test on HaCat [1], with HACAT [3] and in the test with HEK293T.
Take `O=C1NCC2(CCN(CCc3ccccc3)CC2)O1`: the Potency result in the test on TAB113, in the test on TAB165, in the test on W2, in the test with MCC-13, in the test with MCC-26 and in the test on MKL-1 was “inactive” in each case. Further, the Potency entry with MKL-2, with UISO, with WaGa, in the test with C33A, with CAOV3 and with CASKI was “inactive” in each case. For the same molecule, the outcome in the test on CRL-7250, with HEK293, with HaCat [1], with NIH3T3 [2], in the test on HACAT [3] and in the test on HEK293T was inactive. In addition, the call in the test with NIH3T3 [4] was inactive. Moreover, the max response in the test with KB-3-1 is 9.9%.
As to `O=c1ccn([C@@H]2O[C@H](CO)[C@H](O)[C@H]2O)c(=O)[nH]1`, the results for the max response with CRL-7250 and in the test with NIH3T3 [2] were -5.18% and -5.13%, respectively. Besides, the molecule was called inactive in the test with HEK293, in the test on HaCat [1], in the test on KB-3-1, with HACAT [3] and in the test with HEK293T. Further, the Potency result in the test on MCC-13, in the test on MCC-26, in the test on MKL-1, with MKL-2, in the test with UISO and with WaGa was “inactive” throughout.
For the molecule `CCOC(=O)O[C@]1(C(=O)OCCl)CC[C@@H]2[C@H]3CCC4=CC(=O)C=C[C@]4(C)[C@@H]3[C@@H](O)C[C@@]21C`, the Potency entry in the test with TAB113, with TAB165, in the test on MCC-13, in the test on MCC-26, with MKL-1 and with MKL-2 was “inactive” in each case. The Potency result with UISO and in the test on WaGa was “inactive” in each case. In addition, the call in the test with CRL-7250, in the test on HEK293, in the test with HaCat [1], in the test on KB-3-1, in the test with NIH3T3 [2] and with HACAT [3] was inactive. In addition, the outcome in the test on HEK293T and in the test with NIH3T3 [4] was inactive.
As to `COc1cccc([C@@H](C)NCCCc2ccccc2Cl)c1`, the molecule was called inactive with CRL-7250, with HaCat [1], in the test on KB-3-1, in the test with NIH3T3 [2], with HACAT [3] and in the test on NIH3T3 [4]. Also, in the test on HEK293, the max response was 1.17%. The Potency entry in the test on MCC-13, with MCC-26, with MKL-1, in the test on UISO and with WaGa was “inactive” in each case.
With `CC1(C)CCC[C@@]2(C)[C@@H]1CC[C@@]1(C)OC(=O)C[C@H]21`, the max response with CRL-7250 was 1.92%; with HEK293, -1.67%; in the test on KB-3-1, 5.91%; in the test with NIH3T3 [2] it was 1.1%. The call in the test with HaCat [1] and with HACAT [3] was inactive. For the same molecule, the Potency entry in the test with MCC-13, with MCC-26, with MKL-1, in the test on MKL-2, with UISO and in the test with WaGa was “inactive” in each case.
For the molecule `c1cc(-c2sc(-c3ccncc3)c(-c3ccncc3)c2-c2ccncc2)ccn1`, the max response is -2.98% with CRL-7250, -5.01% with HEK293, 6.28% in the test on KB-3-1 and 4.17% in the test on NIH3T3 [2]. The molecule was called inactive in the test on HaCat [1] and with HACAT [3]. The Potency result in the test on MCC-13, in the test on MCC-26, with MKL-1, in the test on MKL-2 and in the test on WaGa was “inactive” each time.
Take `NC(=O)NN=Cc1ccc([N+](=O)[O-])o1`: the outcome with CRL-7250, in the test with HaCat [1], in the test with NIH3T3 [2], in the test with HACAT [3] and in the test on NIH3T3 [4] was inactive. Moreover, the max response is 1.13% in the test with HEK293 and 2.76% in the test on KB-3-1. Besides, the Potency entry with MCC-13, with MCC-26, in the test on MKL-1, in the test on MKL-2 and in the test with UISO was “inactive” in each case.
For the molecule `NCCS`, the Potency entry in the test on TAB113, in the test with TAB165, with W2, in the test on MCC-13, in the test with MCC-26 and in the test with MKL-1 was “inactive” throughout. Also, the Potency result in the test with MKL-2, in the test on UISO, in the test on WaGa, in the test on C33A, with CAOV3 and in the test with CASKI was “inactive” throughout. Moreover, the max response was -9.34% in the test on CRL-7250; -0.944% and -2.01% with KB-3-1; 4.3% in the test with NIH3T3 [2]. Moreover, the result in the test on HEK293, with HaCat [1], in the test on HACAT [3] and with HEK293T was inactive.
With `N#Cc1ccc(NC(=O)Nc2ccccc2Br)c2n[nH]nc12`, the max response is -24.9% in the test with CRL-7250, -11% in the test with HEK293, 1.71% in the test with KB-3-1 and 3.86% with NIH3T3 [2]. Also, the result in the test on HaCat [1] and with HACAT [3] was inactive. Also, the Potency result in the test with MCC-13, in the test with MCC-26, in the test on MKL-1, in the test on MKL-2, in the test on UISO and in the test on WaGa was “inactive” each time.
On to `CCCCCCCCCCCC1=C(O)C(=O)C=C(O)C1=O`, for which the molecule was called inactive in the test with CRL-7250, in the test on HEK293, in the test with HaCat [1], in the test on KB-3-1, in the test on HACAT [3] and in the test with HEK293T. The max response in the test on NIH3T3 [2] was -3.68%. Also, the Potency entry in the test with MCC-13, in the test with MCC-26 and with UISO was “inactive” each time. The Potency in the test on MKL-1 and with WaGa was 2960 nM (active) each time.
In the case of `O=C1Nc2ccc(Cl)cc2C(C#CC2CC2)(C(F)(F)F)O1` (stereo not given), the Potency result with TAB113, in the test with W2, in the test on MCC-13, in the test on MCC-26, in the test on MKL-1 and in the test with MKL-2 was “inactive” each time. The Potency entry with UISO and with WaGa was “inactive” each time. The max response is -18.6% in the test with CRL-7250, -29.6% with HEK293, -17.5% in the test with KB-3-1 and -6.53% with NIH3T3 [2]. For the same molecule, the outcome in the test on HaCat [1] and in the test on HACAT [3] was inactive.
Consider `CCC(CC)[C@H](NC(C)=O)[C@@H]1[C@H](O)[C@@H](C(=O)O)C[C@@H]1N=C(N)N`, for which the max response in the test on CRL-7250 is 2.58%; in the test on HEK293, -9.34%; in the test with KB-3-1, 7.98%. Besides, the result in the test with HaCat [1], in the test on NIH3T3 [2], with HACAT [3] and in the test with NIH3T3 [4] was inactive. Also, the Potency result in the test on MCC-13, with MCC-26, in the test with MKL-1, in the test on MKL-2, in the test with UISO and with WaGa was “inactive” each time.
